We go through 40 molecules from PubChem BioAssay (NCATS).

Records with an inconclusive call do not appear. Active and inactive are the calls of the source. Calls come from the whole dose curve; as a rule, active = well fitted inhibition curve with a large enough effect; inconclusive = small, poorly fitted or top-dose-only effect; inactive = no such curve, though single readings can be large or run the other way.
Potency is the fitted concentration of half-maximal effect.

The experiment can be described thus: qHTS Screen of the MIPE 4.0 Collection Against Ewings Sarcoma (RDES) (AID 1259252).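 For viability (percent of control): 100% = DMSO-treated cells and 0% = medium-only wells without cells.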 Note: nearly all actives have a fitted effect of over 35% in size. The conditions noted are these: RD-ES Ewing sarcoma viability, CellTiter-Glo, 48 h; series mostly up to 45.8 µM; viability (percent of control): at the top concentration. The text has this:
There is a large unmet medical need for treatments for Ewing sarcoma, a pediatric sarcoma. We sought to identify compounds that inhibited Ewing sarcoma cells in vitro with the goal to then test promising drugs in two drug combinations in vitro to look for synergistic drug combinations. Promising combinations would then proceed to additional validation, including in vivo testing.
Using the NCATS developed oncology compound library called the Mechanism of Interrogation Plate (MIPE), four Ewing sarcoma cell lines were evaluated (TC32, TC71, RDES, EW8). Compounds, in a 12-point titration series, were incubated with cells for 48 hours and the read out was cell viability (CellTiter-Glo from Promega). These initial experiments were used to select appropriate concentrations of each single agent for subsequent two-drug matrix combinations such that the concentrations in the matrices would span both activity and non-activity.
Cells, in the log phase of growth, were seeded in 5 uL of RPMI plus 5% FBS, […] L-glutamine, 100 U/ml penicillin and 100 ug/ml streptomycin into 1536-well solid-bottom white tissue culture treated Greiner Bio One Plates (789173-F) using a MultiDrop Combi (Thermofisher Scientific) dispenser and a small sterile cassette. One column was media alone to be used as a :"no cells" control. The plates were then covered with sterilized stainless steel gasketed lids from Kalypsys. After allowing cells to attach for 4 hours, 23 nL of test compound or control (negative control DMSO and positive control 9.2 uM Bortezomib-final) were added from a 1536-well polypropylene compound source plate to each well using a 1536 head pin tool from Kalypsys. Cells were then incubated for 48 hours at 37C, 95% relative humidity and 5% CO2. After 48 hours, plates were removed from the incubator and 3 uL of CellTiter-Glo (Promega) was added using an Aurora Flying Reagent Dispenser Bioraptor. Plates were incubated at room temperature for 10 minutes prior to reading the luminescence on the Viewlux (PerkinElmer). The relative luciferase units are used to calculate the percent activity using the activity of DMSO in the cells and no cells columns for normalization of no inhibition and full inhibition respectively.
For the molecule `COc1ccc([C@@H]2CNC(=O)C2)cc1OC1CCCC1`, the Potency is 0.833 µM (active).

Turning to `Cc1ccc(-n2[nH]c(C)c(N=Nc3cccc(-c4cccc(C(=O)O)c4)c3O)c2=O)cc1C`, the Potency was 18.7 µM (active). On to `OC[C@H]1OC(O)C[C@@H](O)[C@H]1O` (stereo not given in full), for which the “viability (percent of control)” value is 122% (inactive).

On to `COc1cc(CCc2cc(NC(=O)c3ccc(N4C[C@@H](C)N[C@@H](C)C4)cc3)n[nH]2)cc(OC)c1`, for which the Potency is 18.7 µM (active). As to `CC(=O)O[C@@]12CO[C@H]1C[C@H](O)[C@@]1(C)C(=O)[C@H](O)C3=C(C)[C@@H](OC(=O)C(O)[C@@H](NC(=O)OC(C)(C)C)c4ccccc4)C[C@@](O)([C@@H](OC(=O)c4ccccc4)[C@@H]21)C3(C)C` (stereo not given in full), the “viability (percent of control)” value is 19.6% (inactive). Still for that read-out and setting: with `Nc1cccc2c1C(=O)N(C1CCC(=O)NC1=O)C2=O` (stereo not given) the figure was 120% (inactive).

`CCCCCCCCc1ccc(CCC(N)(CO)CO)cc1`: the Potency is 23.5 µM (active).

On to `Cc1ccc([N+](=O)[O-])cc1S(=O)(=O)N(C)N=Cc1cnc2ccc(Br)cn12`, for which the Potency was 0.0296 µM (active). Same read-out and setting: with `CC(C)NC[C@@H](C(=O)N1CCN(c2ncnc3c2[C@H](C)C[C@H]3O)CC1)c1ccc(Cl)cc1` the figure was 4.69 µM (active); with `Cc1cnc(NC(=O)Nc2cc(Br)c(C)cc2OC[C@@H]2CNCCO2)cn1`, 2.35 µM (active). In the case of `C[N+](C)([O-])CCNc1ccc(NCC[N+](C)(C)[O-])c2c1C(=O)c1c(O)ccc(O)c1C2=O`, the Potency is 18.7 µM (active). With `CC[C@H]1OC(=O)[C@H](C)[C@@H](O[C@H]2C[C@@](C)(OC)[C@@H](O)[C@H](C)O2)[C@H](C)[C@@H](O[C@@H]2O[C@H](C)C[C@H](N(C)C)[C@@H]2O)[C@](C)(OC)C[C@@H](C)C(=O)[C@H](C)[C@@H](O)[C@]1(C)O`, the “viability (percent of control)” value was 122% (inactive). In the case of `O=C(C=CC#Cc1cccc(NS(=O)(=O)c2ccccc2)c1)NO`, the Potency was 1.87 µM (active).

`CS[C@H]1SC[C@@H]2C(=O)N(C)[C@H](C(C)C)C(=O)OC[C@H](NC(=O)c3cnc4ccccc4n3)C(=O)N[C@H](C)C(=O)N(C)[C@@H]1C(=O)N(C)[C@H](C(C)C)C(=O)OC[C@H](NC(=O)c1cnc3ccccc3n1)C(=O)N[C@H](C)C(=O)N2C`: the Potency is 0.0019 µM (active). Regarding `C[C@H](NC(=O)[C@@H](O)c1cc(F)cc(F)c1)C(=O)N[C@@H]1C(=O)N(C)c2ccccc2-c2ccccc21`, the “viability (percent of control)” value is 111% (inactive). Still for that read-out and setting: under `O=C1c2c(O)cccc2[C@@H]([C@@H]2O[C@H](CO)[C@@H](O)[C@H](O)[C@H]2O)c2cc(CO)cc(O)c21` stands 112% (inactive). `CC(=CC(=O)Nc1ccccc1C(=O)O)c1ccc2ccccc2c1`: the Potency was 4.18 µM (active). As to `NC[C@H]1O[C@H](O[C@H]2[C@@H](O)[C@@H](O[C@H]3O[C@H](CO)[C@@H](O)[C@H](N)[C@@H]3O)[C@H](N)C[C@@H]2N)[C@H](N)C[C@H]1O`, the “viability (percent of control)” value is 117% (inactive).

As to `Cc1cc(Nc2ncc3c(n2)N(C)C(=O)N(c2cc(NC(=O)c4cccc(C(F)(F)F)c4)ccc2C)C3)n(C)n1`, the Potency is 0.418 µM (active). On the same count and under the same terms, with `Cn1c(Nc2ccc(C(F)(F)F)cc2)nc2cc(Oc3ccnc(-c4ncc(C(F)(F)F)[nH]4)c3)ccc21` the figure was 14.8 µM (active); with `CC(C)(N)c1ccc(-c2nc3ccccc3nc2-c2ccccc2)cc1`, 26.4 µM (active); with `CCN(CC)CCNC(=O)c1c(C)[nH]c(C=C2C(=O)Nc3ccc(F)cc32)c1C`, 9.59 µM (active).

Consider `CC(C)(C)[N+]([O-])=Cc1ccc(S(=O)(=O)O)cc1S(=O)(=O)O`, for which the “viability (percent of control)” value was 128% (inactive). For `CC(C)c1cc(C(C)C)c(CC(=O)NS(=O)(=O)Oc2c(C(C)C)cccc2C(C)C)c(C(C)C)c1`, the Potency is 7.43 µM (active). Take `C[C@@H](Cc1cc2c(c(C(N)=O)c1)N(CCCO)CC2)NCCOc1ccccc1OCC(F)(F)F`: the “viability (percent of control)” value is 102% (inactive). Same read-out and setting: under `OC[C@@H](O)[C@@H](O)[C@H](O)[C@@H](O)CO` stands 129% (inactive). On the same count and under the same terms, with `O=C(O)C(=O)Nc1cccc(C2=NN=N[N]2)c1` the figure was 115% (inactive).

On to `C=CC(=O)Nc1ccc2ncnc(Nc3ccc(OCc4cccc(F)c4)c(Cl)c3)c2c1`, for which the Potency is 0.148 µM (active). The same measure, in the same setting: under `O=c1c(O)c(-c2ccc(O)c(O)c2)oc2cc(O)ccc12` stands 14.8 µM (active). Regarding `COC(=O)[C@H](CCCN=C(N)N)NS(=O)(=O)c1ccc(C)cc1`, the “viability (percent of control)” value is 122% (inactive). Regarding `FC(F)c1nc2ccccc2n1-c1nc(N2CCOCC2)nc(N2CCOCC2)n1`, the Potency was 0.235 µM (active). On the same count and under the same terms, under `CCC(C=C[C@@H]1OC(=O)C=C[C@H]1C)=C[C@H](C)CC=CC(C)=C[C@@H](C)C(=O)[C@@H](C)[C@H](O)[C@@H](C)CC(C)=CC(=O)O` stands 0.022 µM (active). On to `CC(=O)NC(CS)C(=O)O` (stereo not given), for which the “viability (percent of control)” value is 135% (inactive). As to `NS(=O)(=O)OC[C@@H]1C[C@@H](n2ccc3c(N[C@H]4CCc5ccccc54)ncnc32)C[C@H]1O`, the Potency is 0.332 µM (active).

Consider `O=C(CCCCCCC(=O)Nc1cccnc1)NO`, for which the Potency was 2.96 µM (active). For the molecule `O=S(=O)(O)CCSSCCS(=O)(=O)O`, the “viability (percent of control)” value was 120% (inactive). Same read-out and setting: under `Nc1nc(=O)n([C@H]2CSC(CO)O2)cc1F` (stereo not given in full) stands 117% (inactive); under `C[C@]12C=CC(=O)N[C@@H]1CC[C@H]1[C@H]3CC[C@@H](C(=O)Nc4cc(C(F)(F)F)ccc4C(F)(F)F)[C@@]3(C)CC[C@@H]12`, 112% (inactive).

In the case of `C[C@@H]1C(=O)O[C@H]2CC34[C@H]5C[C@@H](C(C)(C)C)C36[C@H](OC(=O)[C@@H]6O)O[C@@]4(C(=O)O5)[C@]21O` (stereo not given in full), the “viability (percent of control)” value is 107% (inactive). On the same count and under the same terms, under `Cn1cnc2c(F)c(Nc3ccc(Br)cc3F)c(C(=O)NOCCO)cc21` stands 105% (inactive).
